High-throughput results as filed in PubChem.
An excerpt weighted towards active compounds, which were near 0.46% of everything screened.
PglD DTNB – blocks C. jejuni PglD acetyltransferase activity. purified PglD enzyme, DTNB colorimetric CoA detection. inhibition, % at 12.5 µM. 0.098% of 360,000 active. AID 602405; in the data active = inhibition above about 16%, passing the limit was not always enough
PGC1a acetyl inh – modulators of PGC1a acetylation; U2OS PGC1a acetylation, AlphaScreen anti-acetyl-lysine; with virally co-expressed GCN5 acetyltransferase; 0.17% of 350,000 active; AID 651687; inhibition, % at 15.6 µM;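 active = every replicate shows inhibition of at least 40%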;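 note: 0% = neutral control wells and 100% = positive control wells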
CaV13 ICDI inh – Disruptors of the CACNA1D IQ motif to Ca2+-dependent inactivation inhibitor domain association, primary screening, Förster resonance energy transfer in intact living …; 0.098% of 340,000 active; inhibition, % at 12.3 µM; HEK cells, CFP/YFP FRET ICDI-IQ, plate reader, 10 min; percent FRET-ratio fall versus neutral wells;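 active = mean replicate inhibition of at least 30% and at least 1% of replicates passing that level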;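 note: 0% = median of the neutral control wells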
PDI turbidity – inhibitors of human protein disulfide isomerase. AID 588391. P07237. PDI insulin aggregation turbidity, A650, 90 min. inhibition, % at 10 µM. 0.052% of 350,000 active;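 active = mean inhibition across replicates of 30% or more, whatever share of single replicates reach that level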
ERAP1 HTS inh – blocks human ERAP1 aminopeptidase activity. inhibition, % at 10.7 µM. recombinant ERAP1, Leu-AMC fluorescence, 60 min. Q9NZ08. 0.15% of 340,000 active;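 active = mean replicate inhibition of at least 30%, or all replicates individually reaching that 30% level; inactive = mean below 30% and not every replicate reaching it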;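 note: 0% = neutral control wells and 100% = L-leucinethiol positive control wells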
ERp5 block – inhibitors of human ERp5. Q15084. ERp5 insulin aggregation, absorbance 650 nm, 90 min. 0.05% of 350,000 active. inhibition, % at 9.99 µM. AID 651711;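 active = mean replicate inhibition above about 25%, with every replicate also reaching it, limit read from the data, passing the limit was not always enough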
PglD confirm – blocks Campylobacter jejuni PglD acetyltransferase activity. shares compounds with PglD DTNB. Purified C. jejuni PglD, DTNB absorbance 412 nm. inhibition, % at 20 µM. 320 tested, under 10 active. AID 743156;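 active = mean inhibition across replicates of at least 20% with every single replicate also at 20% or more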;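 note: initial rate of CoA release by acetyl transfer from AcCoA to the UDP-4-amino sugar; 0% = median of neutral control wells and 100% = median of positive control wells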
* = called active by the depositor; . = no result given.

SMILES	PglD DTNB	PGC1a acetyl inh	CaV13 ICDI inh	PDI turbidity	ERAP1 HTS inh	ERp5 block	PglD confirm
O=c1c2ccccc2[se]n1-c1ccccc1	2	-1	-5	0	75*	5	.
Clc1ccccc1CN1CCNCC1	22*	12	-3	6	4	0	0
CC(C)N1CCN(Cc2cc3c(cc2Cl)OCO3)CC1CCO (stereo unspecified)	-3	-5	-1	3	0	5	.
CC(C)N1CCN(Cc2cccc3c2OCO3)CC1CCO (stereo unspecified)	21*	2	-14	-4	-1	2	1
CCCN1[C@@H]2Cn3c(ccc(-c4ccc(OC)cc4)c3=O)[C@H]1[C@@H](C(=O)OC)[C@@H]2CO	-3	.	.	.	1	0	.
COc1cccc(-c2ccc([C@H]3[C@@H](CO)N4CCCCN(C(=O)Cc5ccncc5)C[C@H]34)cc2)c1	2	-21	.	.	-1	-1	.
O=C(O)[C@H]1[C@H](CO)[C@H]2Cn3c(ccc(C4=CCCC4)c3=O)[C@@H]1N2C(=O)Cc1ccccn1	1	.	.	.	0	-4	.
